# About 2,000 (36%) of roughly 5,500 compounds were called active. Another 18% or so got no clear call; they are omitted. Some of the results follow. Unmarked numbers belong to inactive results. Rule as the data show it: active = normalized growth mostly below about 0.91 (no sharp cut-off); inconclusive = no clear call, values can overlap the other calls; inactive = mostly above about 0.92.
# Assay: chemical genetic growth profiling, strain panel (AID 1159580);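 also: tested at 20 µM; growth read once vehicle control cultures reached saturation at 30 °C; 1 = growth at the plate median or of vehicle wells; lower values mean less growth of the strain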
# Conditions: S. cerevisiae deletion strains, growth OD
# [1] = locus YAR019C, strain CDC15, stronger effect = lower value
# [2] = locus YBL105C, strain PKC1, stronger effect = lower value
# [3] = locus YBR135W, strain CKS1, stronger effect = lower value
# [4] = locus YBR136W, strain MEC1, stronger effect = lower value
# [5] = locus YBR160W, strain CDC28, stronger effect = lower value
# [6] = locus YDL017W, strain CDC7, stronger effect = lower value
# [7] = locus YDL028C, strain MPS1, stronger effect = lower value
# [8] = locus YDL101C, strain DUN1, stronger effect = lower value
# [9] = locus YDL108W, strain KIN28, stronger effect = lower value
# [10] = locus YDL132W, strain cdc53, stronger effect = lower value
# [11] = locus YDL214C, strain PRR2, stronger effect = lower value
# [12] = locus YDR052C, strain DBF4, stronger effect = lower value
# [13] = locus YDR054C, strain cdc34, stronger effect = lower value
# [14] = locus YDR226W, strain ADK1, stronger effect = lower value
# [15] = locus YDR477W, strain SNF1, stronger effect = lower value
# [16] = locus YER123W, strain YCK3, stronger effect = lower value
# [17] = locus YER133W, strain GLC7, stronger effect = lower value
# [18] = locus YFL009W, strain cdc4, stronger effect = lower value
# [19] = locus YFL029C, strain CAK1, stronger effect = lower value
# [20] = locus YFR003C, strain YPI1, stronger effect = lower value
# [21] = locus YFR019W, strain FAB1, stronger effect = lower value
# [22] = locus YFR028C, strain CDC14, stronger effect = lower value
# [23] = locus YGR040W, strain KSS1, stronger effect = lower value
# [24] = locus YGR052W, strain FMP48, stronger effect = lower value
# [25] = locus YGR092W, strain DBF2, stronger effect = lower value
# [26] = locus YHR030C, strain SLT2, stronger effect = lower value
# [27] = locus YHR079C, strain IRE1, stronger effect = lower value
# [28] = locus YHR082C, strain KSP1, stronger effect = lower value
# [29] = locus YHR205W, strain SCH9, stronger effect = lower value
# [30] = locus YIL147C, strain SLN1, stronger effect = lower value
# [31] = locus YJL095W, strain BCK1, stronger effect = lower value
# [32] = locus YJL128C, strain PBS2, stronger effect = lower value
# [33] = locus YJL157C, strain FAR1, stronger effect = lower value
# [34] = locus YJR016C, strain ILV3, stronger effect = lower value
# [35] = locus YJR066W, strain TOR1 (second series), stronger effect = lower value
# [36] = locus YJR066W, strain TOR1, stronger effect = lower value
# [37] = locus YKL048C, strain ELM1, stronger effect = lower value
# [38] = locus YKL067W, strain YNK1, stronger effect = lower value
# [39] = locus YKL101W, strain HSL1, stronger effect = lower value
# [40] = locus YKL193C, strain SDS22, stronger effect = lower value
# [41] = locus YKL203C, strain TOR2, stronger effect = lower value
# [42] = locus YLR113W, strain HOG1, stronger effect = lower value
# [43] = locus YLR133W, strain CKI1, stronger effect = lower value
# [44] = locus YLR403W, strain SFP1, stronger effect = lower value
# [45] = locus YML070W, strain DAK1, stronger effect = lower value
# [46] = locus YMR001C, strain CDC5, stronger effect = lower value
# [47] = locus YMR205C, strain PFK2 (second series), stronger effect = lower value
# [48] = locus YMR277W, strain FCP1, stronger effect = lower value
# [49] = locus YNL006W, strain LST8, stronger effect = lower value
# [50] = locus YNL020C, strain ARK1, stronger effect = lower value
# [51] = locus YNL161W, strain CBK1, stronger effect = lower value
# [52] = locus YNL183C, strain NPR1, stronger effect = lower value
# [53] = locus YNL207W, strain RIO2, stronger effect = lower value
# [54] = locus YNL222W, strain SSU72, stronger effect = lower value
# [55] = locus YNL307C, strain MCK1 (second series), stronger effect = lower value
# [56] = locus YOL078W, strain AVO1, stronger effect = lower value
# [57] = locus YOL136C, strain PFK27, stronger effect = lower value
# [58] = locus YOR061W, strain CKA2, stronger effect = lower value
# [59] = locus YOR119C, strain RIO1, stronger effect = lower value
# [60] = locus YOR231W, strain MKK1, stronger effect = lower value
# [61] = locus YOR329C, strain SCD5, stronger effect = lower value
# [62] = locus YPL031C, strain PHO85, stronger effect = lower value
# [63] = locus YPL153C, strain RAD53, stronger effect = lower value
# [64] = locus YPL204W, strain HRR25, stronger effect = lower value
# [65] = locus YPL209C, strain IPL1, stronger effect = lower value
# [66] = locus YPL256C, strain CLN2, stronger effect = lower value
# [67] = locus YPR025C, strain CCL1, stronger effect = lower value
# [68] = locus YPR106W, strain ISR1, stronger effect = lower value
# [69] = locus YPR111W, strain DBF20, stronger effect = lower value
# [70] = strain NNK1, stronger effect = lower value
# [71] = strain TSCII, stronger effect = lower value
compound,measurement,setting,value
CCC1(c2ccccc2)OC(c2cc(Cl)cc(Cl)c2O)Nc2ccccc21 (stereo unspecified),normalized growth,[1],0.96
same,normalized growth,[2],0.964
same,normalized growth,[3],0.965
same,normalized growth,[4],0.968
same,normalized growth,[5],0.964
same,normalized growth,[6],0.965
same,normalized growth,[7],0.966
same,normalized growth,[8],0.986
same,normalized growth,[9],0.968
same,normalized growth,[10],0.963
same,normalized growth,[11],0.705
same,normalized growth,[12],0.976
same,normalized growth,[13],0.954
same,normalized growth,[14],0.97
same,normalized growth,[15],0.689 (active)
same,normalized growth,[16],0.513 (active)
same,normalized growth,[17],0.734
same,normalized growth,[18],0.962
same,normalized growth,[19],0.967
same,normalized growth,[20],0.958
same,normalized growth,[21],0.738 (active)
same,normalized growth,[22],0.963
same,normalized growth,[23],0.689 (active)
same,normalized growth,[24],0.651
same,normalized growth,[25],0.233 (active)
same,normalized growth,[26],0.449 (active)
same,normalized growth,[27],0.461 (active)
same,normalized growth,[28],0.689
same,normalized growth,[29],0.639
same,normalized growth,[30],0.964
same,normalized growth,[31],0.464 (active)
same,normalized growth,[32],0.93
same,normalized growth,[33],0.564 (active)
same,normalized growth,[34],0.962
same,normalized growth,[35],0.633
same,normalized growth,[36],0.572
same,normalized growth,[37],0.717 (active)
same,normalized growth,[38],0.696 (active)
same,normalized growth,[39],0.678 (active)
same,normalized growth,[40],0.971
same,normalized growth,[41],0.751
same,normalized growth,[42],0.539 (active)
same,normalized growth,[43],0.623 (active)
same,normalized growth,[44],0.572 (active)
same,normalized growth,[45],0.561 (active)
same,normalized growth,[46],0.971
same,normalized growth,[47],0.688 (active)
same,normalized growth,[48],0.968
same,normalized growth,[49],0.969
same,normalized growth,[50],0.552 (active)
same,normalized growth,[51],0.962
same,normalized growth,[52],0.646
same,normalized growth,[53],0.96
same,normalized growth,[54],0.956
same,normalized growth,[55],0.551 (active)
same,normalized growth,[56],0.967
same,normalized growth,[57],0.452 (active)
same,normalized growth,[58],0.469 (active)
same,normalized growth,[59],0.753
same,normalized growth,[60],0.476 (active)
same,normalized growth,[61],0.962
same,normalized growth,[62],0.685
same,normalized growth,[63],0.562 (active)
same,normalized growth,[64],0.604 (active)
same,normalized growth,[65],0.954
same,normalized growth,[66],0.47 (active)
same,normalized growth,[67],0.96
same,normalized growth,[68],0.954
same,normalized growth,[69],0.957
same,normalized growth,[70],0.963
same,normalized growth,[71],0.966
COc1ccc(-n2nc(C(F)(F)F)cc2-c2ccc(Cl)cc2)cc1,normalized growth,"locus YAL040C, strain CLN3, stronger effect = lower value",1.09
same,normalized growth,"locus YCL061C, strain MRC1 (second series), stronger effect = lower value",1.01
same,normalized growth,"locus YDR363W, strain ESC2, stronger effect = lower value",1.02
same,normalized growth,"locus YER002W, strain NOP16, stronger effect = lower value",1.03
same,normalized growth,"locus YGR078C, strain PAC10, stronger effect = lower value",1.01
same,normalized growth,"locus YMR263W, strain SAP30, stronger effect = lower value",1
same,normalized growth,"locus YMR307W, strain GAS1, stronger effect = lower value",1.01
same,normalized growth,"locus YNL175C, strain NOP13, stronger effect = lower value",1.02
same,normalized growth,"locus YNL197C, strain WHI3, stronger effect = lower value",1.02
same,normalized growth,"locus YNL224C, strain SQS1, stronger effect = lower value",0.998
same,normalized growth,"locus YNL322C, strain KRE1, stronger effect = lower value",1.02
same,normalized growth,"locus YOR083W, strain WHI5 (second series), stronger effect = lower value",1.02
same,normalized growth,"locus YPL055C, strain LGE1, stronger effect = lower value",1.02
same,normalized growth,"locus YPL241C, strain CIN2, stronger effect = lower value",1
O=S(=O)(Nc1cc(-c2cccs2)nn1-c1ccc(I)cc1)c1cccc(F)c1,normalized growth,[1],0.957
same,normalized growth,[2],0.966
same,normalized growth,[3],0.966
same,normalized growth,[4],0.97
same,normalized growth,[5],0.956
same,normalized growth,[6],0.97
same,normalized growth,[7],0.948
same,normalized growth,[8],0.983
same,normalized growth,[9],0.958
same,normalized growth,[10],0.966
same,normalized growth,[11],0.926
same,normalized growth,[12],0.983
same,normalized growth,[13],0.986
same,normalized growth,[14],0.961
same,normalized growth,[15],0.926
same,normalized growth,[16],0.929
same,normalized growth,[17],0.951
same,normalized growth,[18],0.971
same,normalized growth,[19],0.953
same,normalized growth,[20],0.979
same,normalized growth,[21],0.974
same,normalized growth,[22],0.983
same,normalized growth,[23],0.931
same,normalized growth,[24],0.966
same,normalized growth,[25],0.876
same,normalized growth,[26],0.715 (active)
same,normalized growth,[27],0.922
same,normalized growth,[28],0.968
same,normalized growth,[29],0.863
same,normalized growth,[30],0.967
same,normalized growth,[31],0.903
same,normalized growth,[32],0.91
same,normalized growth,[33],0.956
same,normalized growth,[34],0.969
same,normalized growth,[35],0.952
same,normalized growth,[36],0.906
same,normalized growth,[37],0.947
same,normalized growth,[38],0.912
same,normalized growth,[39],0.931
same,normalized growth,[40],0.971
same,normalized growth,[41],1.03
same,normalized growth,[42],0.848 (active)
same,normalized growth,[43],0.935
same,normalized growth,[44],0.944
same,normalized growth,[45],0.936
same,normalized growth,[46],0.966
same,normalized growth,[47],0.945
same,normalized growth,[48],0.968
same,normalized growth,[49],0.964
same,normalized growth,[50],0.946
same,normalized growth,[51],0.974
same,normalized growth,[52],0.986
same,normalized growth,[53],0.968
same,normalized growth,[54],0.956
same,normalized growth,[55],0.911
same,normalized growth,[56],0.966
same,normalized growth,[57],0.925
same,normalized growth,[58],0.951
same,normalized growth,[59],0.961
same,normalized growth,[60],0.935
same,normalized growth,[61],0.968
same,normalized growth,[62],0.928
same,normalized growth,[63],0.943
same,normalized growth,[64],0.928
same,normalized growth,[65],0.975
same,normalized growth,[66],0.87
same,normalized growth,[67],0.966
same,normalized growth,[68],0.964
same,normalized growth,[69],1.01
same,normalized growth,[70],0.965
same,normalized growth,[71],0.965

# Reference: PubChem BioAssay AID1159580 (chemical genetic matrix, 2015)
